The entries come from a sample that favours hits as a whole.
CHX counter – counter-screen for Shiga toxin inhibitors: cycloheximide protein synthesis inhibition. cell reporter, cycloheximide protein synthesis inhibition counterscreen. max response, %. actives 12% (n = 300,000); in the data active = max response mostly above about 13%, no sharp cut-off; inactive = mostly below about 14%; also: read at 38.3 µM for the half of the compounds with a filed dose; 0% is about no effect
RE007 growth inh – less growth of the S. pombe RE007 Vpr strain | S. pombe RE007 Vpr strain, BacTiter-Glo ATP luminescence, 24 h | Potency, µM (series often up to 92.2 µM), for inactives: top-dose activity change, negative = less growth, most hits filed as inhibitors | actives 0.21% (n = 360,000); active = well fitted falling curve with a large enough effect; inconclusive = small, poorly fitted or top-dose-only effect; inactive = no such curve, though single readings can be large or run the other way; also: potency is read from the fitted curve at half-maximal effect; % is scaled to controls: 0 for no effect and ±100 for the full control effect; nearly all actives have a fitted effect of over 50% in size
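Fission yeast RE007 carrying one integrated HIV-1 vpr copy, seeded at OD 0.01 in PMG+AL medium with 23 nL pinned compound. Grown 24 h at 30 degrees; viability read by BacTiter-Glo luminescence after 5 min.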
Tb PYK inh – blocks Trypanosoma brucei pyruvate kinase; Q57TT1; TbPYK enzyme, Kinase-Glo Plus ATP luminescence, 45 min; Potency, µM (highest dose often 76.8 µM), for inactives: top-dose activity, negative = inhibition, actives largely listed as inhibitors; actives 0.12% (n = 410,000); also: potency is read from the fitted curve at half-maximal effect; % is scaled to controls: 0 for no effect and ±100 for the full control effect; nearly all actives have a fitted effect of over 50% in size
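Screened from lowest to highest concentration, compounds were pinned into TbPYK/substrate mixtures, and ADP (130 uM final) was added. Plates sat at room temperature for 45 min prior to Kinase-Glo Plus detection by luminescence.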
Giardia FBPA inh-1 – Giardia lamblia aldolase inhibition | actives 0.71% (n = 290,000) | A8B2U2 | Potency, µM (top dose mostly 59.6 µM), for the others: top-dose activity, negative = inhibition, hits mostly inhibitors | AID 2451 | purified Giardia FBPA; also: potency is read from the fitted curve at half-maximal effect; % is scaled to controls: 0 for no effect and ±100 for the full control effect; nearly all actives have a fitted effect of over 55% in size
Target sequence (A8B2U2 whole entry, looked up): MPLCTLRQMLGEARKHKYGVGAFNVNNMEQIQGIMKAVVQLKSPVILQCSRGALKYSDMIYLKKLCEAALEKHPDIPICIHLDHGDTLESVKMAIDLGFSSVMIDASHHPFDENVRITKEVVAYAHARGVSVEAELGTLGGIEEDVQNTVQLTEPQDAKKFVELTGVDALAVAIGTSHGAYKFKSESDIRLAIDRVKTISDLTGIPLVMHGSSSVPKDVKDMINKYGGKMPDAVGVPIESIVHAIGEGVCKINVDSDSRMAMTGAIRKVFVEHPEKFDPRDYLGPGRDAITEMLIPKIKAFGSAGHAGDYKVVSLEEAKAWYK
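40 nM FBPA preincubated 10 min at RT with compound (up to 57.5 uM final), then substrate plus GAPDH/TPI/NAD/arsenate coupling and diaphorase/resazurin added. Fluorescence read after 20 min at RT, 525/598 nm.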
LmPK inhibitor – blocks Leishmania mexicana pyruvate kinase activity; actives 0.37% (n = 290,000); Potency, µM (highest dose often 57.5 µM), without a hit: top-dose activity change, negative = inhibition, actives largely listed as inhibitors; AID 1721; purified LmPK, Kinase-Glo ATP luminescence, 1 h; also: potency is read from the fitted curve at half-maximal effect; % is scaled to controls: 0 for no effect and ±100 for the full control effect
Target sequence (Q27686 whole entry, looked up): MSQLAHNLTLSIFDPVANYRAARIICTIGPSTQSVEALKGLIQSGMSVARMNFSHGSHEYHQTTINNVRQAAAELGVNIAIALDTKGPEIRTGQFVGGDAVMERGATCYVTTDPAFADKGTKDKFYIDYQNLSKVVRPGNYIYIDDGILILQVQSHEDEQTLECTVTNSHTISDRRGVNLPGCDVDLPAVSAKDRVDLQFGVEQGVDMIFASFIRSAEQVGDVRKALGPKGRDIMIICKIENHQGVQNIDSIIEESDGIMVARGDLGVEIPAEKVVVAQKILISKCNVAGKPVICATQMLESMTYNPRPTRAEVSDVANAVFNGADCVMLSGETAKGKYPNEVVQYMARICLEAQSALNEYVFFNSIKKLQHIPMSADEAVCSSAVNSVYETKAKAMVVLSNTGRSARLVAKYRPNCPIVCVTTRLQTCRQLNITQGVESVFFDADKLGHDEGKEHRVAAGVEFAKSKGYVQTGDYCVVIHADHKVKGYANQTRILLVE
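0.1 nM LmPK, 0.5 mM PEP, 0.1 mM ADP; 50 mM imidazole pH 7.2, 7 mM MgCl2, 50 mM KCl; 1 h RT. Kinase-Glo luminescence readout, normalized to no-enzyme (full inhibition) and uninhibited wells.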
Shiga toxin inh – blocks Shiga toxin action in Vero cells; Vero cells, Shiga toxin protein synthesis inhibition reporter; inhibition, % at 38.7 µM; actives 9.2% (n = 290,000); AID 2315; in the data active = inhibition mostly above about 28%, no sharp cut-off; inactive = mostly below about 43%; also: 0% is about no effect
Giardia growth – Giardia lamblia growth inhibition | AID 2785 | actives 5% (n = 1,500) | Giardia lamblia trophozoite growth inhibition | Potency, µM (doses to about 57.5 µM), for the others: at the highest dose activity change, negative = inhibition, most hits filed as inhibitors | shares compounds with Giardia FBPA inh-1;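 also: potency is read from the fitted curve at half-maximal effect; trophozoites exposed to compound for 48 h at 37 °C; % is scaled to controls: 0 for no effect and ±100 for the full control effect; nearly all actives have a fitted effect of over 70% in size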
Mammal cell tox – mammalian cytotoxicity of Giardia aldolase inhibitor hits; shares compounds with Giardia FBPA inh-1; mammalian cell viability counter-screen, qHTS; Potency, µM (titrated, usually from 57.5 µM), for inactives: at the top dose viability change, negative = toxicity, usual class: inhibitors; actives 4% (n = 1,500); AID 2786;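 also: Chinese hamster ovary cells used as mammalian cytotoxicity surrogate; viability measured as cellular ATP by luminescence; potency is read from the fitted curve at half-maximal effect; compound exposure lasted 48 h before reading; % is scaled to controls: 0 for no effect and ±100 for the full control effect; nearly all actives have a fitted effect of over 60% in size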
Giardia FBPA inh-2 – confirmation of Giardia fructose-bisphosphate aldolase inhibitors; shares compounds with Giardia FBPA inh-1; purified Giardia aldolase enzyme activity, qHTS; Potency, µM (series often up to 57.5 µM), without a hit: at the highest dose activity change, negative = inhibition, usual class: inhibitors; actives 5% (n = 1,500); also: potency is read from the fitted curve at half-maximal effect; % is scaled to controls: 0 for no effect and ±100 for the full control effect; nearly all actives have a fitted effect of over 45% in size
Rabbit FBPA inh – selectivity test for Giardia aldolase inhibitors: rabbit aldolase; shares compounds with Giardia FBPA inh-1; Rabbit muscle FBPA enzyme inhibition, selectivity counter-screen; Potency, µM (series often up to 57.5 µM), for inactives: at the highest dose activity, negative = inhibition, actives largely listed as inhibitors; actives 4% (n = 1,500); also: potency is read from the fitted curve at half-maximal effect; % is scaled to controls: 0 for no effect and ±100 for the full control effect; nearly all actives have a fitted effect of over 60% in size
GAPDH coupling – GAPDH inhibition flagged for Giardia aldolase hits; shares compounds with Giardia FBPA inh-1; GAPDH coupling enzyme counterscreen, biochemical, qHTS; Potency, µM (top dose mostly 57.5 µM), inactives show at the top dose activity change, negative = inhibition, hits mostly inhibitors; actives 6% (n = 1,500); also: potency is read from the fitted curve at half-maximal effect; % is scaled to controls: 0 for no effect and ±100 for the full control effect; nearly all actives have a fitted effect of over 55% in size
Numbers without * were called inactive; ? = inconclusive; · = not tested or not shown; [ ] = remark or other dose. Unless noted, calls follow the shape of the dose curve; as a rule, active = well fitted curve in the direction sought with a large enough effect; inconclusive = small, poorly fitted or top-dose-only effect, or another doubt; inactive = no such curve, though single readings can be large; an effect the other way counts as inactive or inconclusive.

SMILES	CHX counter	RE007 growth inh	Tb PYK inh	Giardia FBPA inh-1	LmPK inhibitor	Shiga toxin inh	Giardia growth	Mammal cell tox	Giardia FBPA inh-2	Rabbit FBPA inh	GAPDH coupling
CCc1nnc(NC(=O)CN2CCN(CC)CC2)s1	-2	-7%	-1%	3.5µM*	-2%	-8	2%[10.4 µM]	1%	9%	6%	14%
CCOc1ccc(N(CC(=O)Nc2ccc(OC)cc2)C2=NC3CS(=O)(=O)CC3S2)cc1 (stereo unspecified)	-1	-7%	3%	13µM*	-1%	-5	-12%	-14%	3%	6%	10%
CNC(=S)N/N=C/c1ccccc1OCC(=O)O	16	-5%	9%	20µM*	0%	18	?	-2%	-8%	-1%	-7%
S=C(Nc1nc2c(s1)CCCC2)NC1CC1	52*	-10%	-11%	14µM*	3%	77*	-13%	3%	3%	2%	2%
CCOC(=O)c1oc2c(C)c(O)ccc2c(=O)c1-c1nncn1-c1ccccc1	-5	2%	2%	-5%	0%	-16	·	·	·	·	·
COc1cc(C(c2c(C)[nH][nH]c2=O)c2c(C)[nH][nH]c2=O)cc([N+](=O)[O-])c1O	-3	8%	-1%	16µM*	0%	-7	-29%	-12%	5.6µM*	?	-16%
Nc1nc(-c2cccc(F)c2)cs1	-2	?	-23%	11µM*	-8%	17	20%[10.4 µM]	-5%	5%	5%	13%
O=C(/C=C/c1ccc(Br)cc1)NC(=S)N1C[C@H]2C[C@H](C1)c1cccc(=O)n1C2	-1	5%	-6%	?	2%	-3	·	·	·	·	·
Oc1ccc(-c2cn3c(n2)SCC3)cc1O	11	2%	?	18µM*	?	21	0%[10.4 µM]	-13%	?	?	-16%
N#CC1=C(S)N(c2ccccc2)C(c2cccs2)NC1=O (stereo unspecified)	2	-12%	-1%	6.3µM*	-1%	-14	-17%	-5%	5%	4%	6%
COc1cccc2cc(C(C)N(CCCN3CCOCC3)C(=S)Nc3ccc(C)c(C)c3)oc12 (stereo unspecified)	-2	-3%	-8%	-3%	0%	9	·	·	·	·	·
O=C1CSC(=S)N1c1ccc(F)cc1	-1	·	·	6%	1%	-12	·	·	·	·	·
Cc1nn(-c2ccccc2)c(-n2cccc2)c1C(=O)N1CCN(c2ccccc2)CC1	·	·	0%	·	·	·	·	·	·	·	·
O=C(O)c1cc2nccc(-c3ccc(F)cc3)n2n1	3	-19%	-3%	18µM*	-2%	-4	23%	-2%	13%	11%	6%
COCc1nnc(NC(=O)c2ccc(S(=O)(=O)N3CCOCC3)cc2)o1	-3	-5%	6%	22µM*	4%	-6	?	-3%	4%	18%	5%
Cn1cnc(S(=O)(=O)N2CCC(C(=O)N3CCN(c4ccc(Cl)cc4)CC3)CC2)c1	·	·	-5%	·	·	·	·	·	·	·	·
Cc1ccc(C(C)C)cc1OCCn1cncn1	-2	20%	8%	22µM*	-12%	-1	-2%[10.4 µM]	10%	4%	-6%	?
COc1cc(Cl)c(C)cc1NC(=O)Cn1cnc2sc(C)c(S(=O)(=O)N3CCCCC3)c2c1=O	·	·	4%	·	·	·	·	·	·	·	·
O=C(CN1C(=O)C(c2ccc(F)cc2)=NC12CCCCCC2)Nc1ccc(F)c(Cl)c1	·	·	3%	·	·	·	·	·	·	·	·
O=C(c1cc(-c2ccc3c(c2)OCO3)on1)N1CCN(c2ccc(F)cc2)CC1	9	10%	3%	3%	3%	8	·	·	·	·	·
CC(=O)NC12CC3CC(C1)CC(C(=O)OCC(=O)Nc1c(F)cccc1F)(C3)C2	·	12%	4%	·	·	·	·	·	·	·	·
COc1ccccc1N1CCN(CC(=O)Nc2nc(C)c(C(=O)N(C)C)s2)CC1	-3	2%	-1%	11µM*	1%	2	9%	4%	-3%	14%	-16%
CC(C)C[C@H]1CN([C@@H](CC(C)C)CN2CCC[C@@H]2CN2C(=S)NC[C@@H]2Cc2ccc(O)cc2)C(=S)N1CC1CCCCC1	·	5%	4%	·	·	·	·	·	·	·	·
Cc1ccc(SCCN2CCN(Cc3ccccc3)CC2)cc1	3	-10%	-5%	?	-2%	13	·	·	·	·	·
S=c1[nH]nc(-c2ccn[nH]2)n1-c1ccccc1Cl	28*	13%	?	20µM*	?	72*	45µM*	-11%	0%	-1%	5%
SMILES	CHX counter	RE007 growth inh	Tb PYK inh	Giardia FBPA inh-1	LmPK inhibitor	Shiga toxin inh	Giardia growth	Mammal cell tox	Giardia FBPA inh-2	Rabbit FBPA inh	GAPDH coupling
Cn1c(=O)c2cc(NC(=O)NCCc3ccccc3)ccc2n1Cc1ccc(F)cc1	·	-8%	-4%	·	·	·	·	·	·	·	·
Brc1ccccc1OCCN1CCOCC1	2	5%	17%	28µM*	-2%	-9	31%	0%	1%	-7%	7%
Cc1cccc(-n2ccnc2SCC(=O)Nc2ccc3c(c2)OCO3)c1	·	·	-11%	·	·	·	·	·	·	·	·
O=S(=O)(Nc1cccc(-c2cn3c(n2)SCC3)c1)c1cccs1	8	-15%	2%	-3%	9%	3	·	·	·	·	·
CN(C)c1ccc(N/C=C/C(=O)C(C)(C)C)cc1	60	0%	-18%	14µM*	-6%	148*	?	-17%	-49%	?	-21%
COC(=O)/C=C1\S/C(=N\N=C\CC(=O)OC)NC1=O	-2	-7%	-8%	16µM*	1%	-5	19%	14%	-6%	3%	-11%
CC1=C(C#N)c2nc(N)c(C#N)c(C)c2/C1=C\c1ccc(OCC(=O)O)c(Cl)c1	-4	50%	-11%	20µM*	-1%	-1	?	-3%	-17%	-12%	-6%
CCCN(CCC)CCNC(=O)C1CCN(S(=O)(=O)c2cccc3nsnc23)CC1	-5	0%	4%	-10%	3%	-12	·	·	·	·	·
Cn1cnc([N+](=O)[O-])c1Sc1ncccc1N	0	-15%	-3%	18µM*	5%	-14	27%	3%	1%	6%	-18%
CC(C)n1cnc2c(=S)nc[nH]c21	-2	·	-13%	3.2µM*	-2%	-5	6%[38.3 µM]	-2%	-2%	-20%	?
